The assay relates to Vero E6 infected with SARS-CoV-2. Briefly: morphology score (similarity to uninfected cells); higher = more like uninfected cells. To be noted: 24 h.
Compound `CCOC(=O)[C@@H](N)Cc1ccc(-c2cc(O[C@H](c3ccc(Cl)cc3-n3ccc(C)n3)C(F)(F)F)nc(N)n2)cc1` [telotristat-ethyl] (10 µM) yielded a morphology score of 0.343.
As for `CN(C)C(=O)Oc1ccc[n+](C)c1` [mestinon] (10 µM), the morphology score was determined as 0.0902.
Regarding `CC(C)(C)NCC(O)COc1cccc2[nH]c(=O)[nH]c12` (stereo unspecified) (10 µM), the morphology score worked out at 0.0723.
With `NCC(CC(=O)O)c1ccccc1` (stereo unspecified) [fenigam] (10 µM), the morphology score came to 0.256.
As for `N#Cc1ccc(COC[C@H]2O[C@@H](n3c(NCc4ccc(Cl)c(Cl)c4)nc4c(N)ncnc43)[C@H](O)[C@@H]2O)cc1` (10 µM), the figure is 0.0983.
`N=C(N)S/C=C\C(=O)O` (10 µM): the morphology score amounted to 0.101.
Turning to `O=C(O)CCCO` (10 µM), the morphology score was found to be 0.0908.
Compound `CCn1c2ccccc2c2cc(CNC)ccc21` (10 µM) came in with a morphology score of 0.514.
As for `CCOc1cc(C(C)(C)C)ccc1C1=N[C@@](C)(c2ccc(Cl)cc2)[C@@](C)(c2ccc(Cl)cc2)N1C(=O)N1CCN(CCCS(C)(=O)=O)CC1` (10 µM), the figure is -0.0507; as for `CCn1c(-c2nonc2N)nc2cnc(Oc3cccc(NC(=O)c4ccc(OCCN5CCOCC5)cc4)c3)cc21` (10 µM), 0.306.
The value for `CC(C)NNC(=O)c1ccncc1` [iproniazid] (10 µM) was 0.0745; that for `CCCCCCCCCCCCCCCCCCCCCCO` [docosanol] (10 µM) was 0.0474; that for `Cc1cccc(C(=O)NCN2CCN(c3ccccc3C#N)CC2)c1` (10 µM) was 0.161.
The compound `Nc1ccc(C(=O)O)c(O)c1` [aminosalicylate] (10 µM) had a morphology score of -0.137.
The compound `CCCN1CCC[C@@H]2Cc3n[nH]cc3C[C@H]21` [quinpirol-(-)] (10 µM) came in with a morphology score of 0.203.
In the case of `CCS(=O)(=O)c1ccc2oc(-c3ccc4ccccc4c3)nc2c1` [ezutromid] (10 µM), the morphology score was found to be 0.174.
The value for `COc1cc(NS(C)(=O)=O)ccc1Nc1c2ccccc2nc2ccccc12` [amsacrine] (10 µM) was -0.0803; that for `CC[C@H](CO)Nc1nc(Nc2cccc(-c3ccccn3)c2)c2ncn(C(C)C)c2n1` (10 µM) was -0.214.
Compound `CCc1ccc(/C=C2/SC(=S)NC2=O)cc1` (10 µM) had a morphology score of 0.0397.
In turn, `Cc1cccc(C)c1NC1=NCCCS1` [xylazine] (10 µM) yielded a morphology score of 0.241.
In the case of `CC1(COc2ccc(CC3SC(=O)NC3=O)cc2)CCCCC1` (stereo unspecified) [ciglitazone] (10 µM), the morphology score is 0.036.
Turning to `CC(C)n1nc(-c2ccc3oc(N)nc3c2)c2c(N)ncnc21` (0.833333 µM), the morphology score is -0.0142.
`COc1cc(C(=O)N2CCOCC2)cc(OC)c1OC` [trimetozine] (10 µM) came in with a morphology score of -0.0638.
`CC1C(=O)OC2C(O)C34C5CC(C(C)(C)C)C36C(OC(=O)C6O)OC4(C(=O)O5)C12O` (stereo unspecified) [ginkgolide-B] (10 µM) returned a morphology score of 0.264.
The compound `COc1ccc(C(=O)NCc2cccnc2)cc1C(=O)NCc1cccnc1` [picotamide] (10 µM) yielded a morphology score of -0.08.
The compound `O=C(Nc1ccncc1)C(=O)c1cn(Cc2ccc(Cl)cc2)c2ccccc12` [indibulin] (0.833333 µM) returned a morphology score of -0.246.
`[O-][n+]1ccccc1[S-].[O-][n+]1ccccc1[S-].[Zn+2]` [pyrithione-zinc] (10 µM): the morphology score was 0.0399.
The value for `COc1cccc(-c2cc(=O)c3ccccc3o2)c1N` (10 µM) was -0.25; that for `O=C(O[C@H]1[C@H](OC(=O)c2cccnc2)[C@@H](OC(=O)c2cccnc2)[C@H](OC(=O)c2cccnc2)[C@@H](OC(=O)c2cccnc2)[C@H]1OC(=O)c1cccnc1)c1cccnc1` [inositol-hexanicotinate] (10 µM) was 0.0225.
Take `Cc1oc2nc3c(c(NC(=O)CN4CCCC4=O)c2c1C)CCCC3` (10 µM): the morphology score was 0.0552.
As for `C#C[C@]1(O)C=C[C@H]2[C@@H]3CCC4=CC(=O)CC[C@@H]4[C@H]3CC[C@@]21CC` [gestodene] (10 µM), the figure is 0.149; as for `COc1ccccc1OC(=O)c1ccccc1OC(C)=O` [guacetisal] (10 µM), 0.0562; as for `CCCCCS(=O)(=O)CCCCCCCCCCn1c(-c2ccc(O)cc2)c(C)c2cc(O)ccc21` (0.833333 µM), 0.00616.
With `C[C@@H]1CN(CCCn2c3ccccc3c3ccccc32)C[C@H](C)N1` [rimcazole] (10 µM), the morphology score was 0.623.
The value for `CCCCCCCCCCCCCCCC[N+](C)(C)Cc1ccccc1` [benzyldimethylhexadecylammonium] (10 µM) was 0.298; that for `O=C([O-])CN1CCN(CC(=O)[O-])CCN([C@H](CO)[C@H](O)CO)CCN(CC(=O)[O-])CC1.[Gd+3]` (racemic) [gadobutrol] (10 µM) was -0.0306.
